Consider eleven molecules from PubChem BioAssay AID1508601 (ICCB-Longwood Screening Facility, Harvard Medical School, 2020).

Structures are written as SMILES. The whole screen tested about 5,700 compounds, of which about 85 (1%) were called active. The sample holds actives, similar compounds and a random draw of the others, so the mix is not that of the screen. Rule as the data show it: active = p53-positive nuclei above about 36% (passing the limit was not always enough); inactive = the rest. Peptide text beside a SMILES is read from it.

A short description of experiment [1]: nuclear p53 accumulation, HPV+ cells – imaging, p53-positive nuclei imaging, 24 h, 48 h (AID 1508601). The note with it: 24/48 h.
Experiment [2] deals with Cellular tumor antigen p53 (Homo sapiens) (UniProt P04637). The description is as above. The conditions noted are these: 24/48 h, stronger effect = higher value.
The mark [3] stands for this setting: measured here: cell number at 24 h, Library stock concentration: 80 uM.
[4] abbreviates: measured here: cell number at 24 h, Library stock concentration: 400 uM.
Where [5] appears, read: measured here: cell number at 24 h, Library stock concentration: 2 mM.
[6] abbreviates: measured here: cell number at 24 h, Library stock concentration: 3.33 mM.
The mark [7] stands for this setting: measured here: cell number at 24 h, Library stock concentration: 10 mM.
[8] abbreviates: measured here: cell number at 48 h, Library stock concentration: 80 uM.
[9] abbreviates: measured here: cell number at 48 h, Library stock concentration: 400 uM.
The mark [10] stands for this setting: measured here: cell number at 48 h, Library stock concentration: 2 mM.
The mark [11] stands for this setting: measured here: cell number at 48 h, Library stock concentration: 3.33 mM.
Setting [12] is: measured here: cell number at 48 h, Library stock concentration: 10 mM.
The mark [13] stands for this setting: Library stock concentration: 80 uM.
Setting [14] is: Library stock concentration: 400 uM.
Where [15] appears, read: Library stock concentration: 2 mM.
Setting [16] is: Library stock concentration: 3.33 mM.
Where [17] appears, read: Library stock concentration: 10 mM.
Setting [18] is: measured here: p53 positive nuclei at 24 h, Library stock concentration: 80 uM.
[19] abbreviates: measured here: p53 positive nuclei at 24 h, Library stock concentration: 400 uM.
The mark [20] stands for this setting: measured here: p53 positive nuclei at 24 h, Library stock concentration: 2 mM.
Setting [21] is: measured here: p53 positive nuclei at 24 h, Library stock concentration: 3.33 mM.
[22] abbreviates: measured here: p53 positive nuclei at 24 h, Library stock concentration: 10 mM.

Sequence of Cellular tumor antigen p53 (Homo sapiens) (P04637 whole entry, looked up): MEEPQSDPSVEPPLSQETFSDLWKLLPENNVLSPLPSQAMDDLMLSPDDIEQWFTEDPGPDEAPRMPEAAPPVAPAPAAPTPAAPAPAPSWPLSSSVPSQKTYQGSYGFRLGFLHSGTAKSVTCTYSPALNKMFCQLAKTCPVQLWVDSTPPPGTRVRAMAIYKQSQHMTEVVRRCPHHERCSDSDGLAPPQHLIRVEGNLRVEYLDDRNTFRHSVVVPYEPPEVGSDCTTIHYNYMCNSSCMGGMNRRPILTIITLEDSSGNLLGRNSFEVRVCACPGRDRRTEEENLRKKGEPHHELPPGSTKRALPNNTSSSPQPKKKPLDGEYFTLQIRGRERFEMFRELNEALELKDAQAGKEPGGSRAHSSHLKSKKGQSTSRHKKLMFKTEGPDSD

Take `O=C(Cc1ccc(-c2ccc(OCCN3CCOCC3)cc2)cn1)NCc1ccccc1`: the nuclei count, normalised in experiment [1] (setting [3]) worked out at 42.9%; in experiment [1] (setting [4]) it was 41.4%; in experiment [1] (setting [5]), 40%; in experiment [1] (setting [6]) it was 41.1%; in experiment [1] (setting [7]), 39.3%; in experiment [1] (setting [8]) it was 27.3%. Also, the nuclei count, normalised worked out at 26.6% in experiment [1] (setting [9]), 28.3% in experiment [1] (setting [10]), 30.8% in experiment [1] (setting [11]) and 26.9% in experiment [1] (setting [12]). Besides, the p53-positive nuclei, normalised is 3.36% (inactive) in experiment [2] (setting [13]); 4.39% (inactive) in experiment [2] (setting [14]); 2.81% (inactive) in experiment [2] (setting [15]); 2.58% (inactive) in experiment [2] (setting [16]); 4.55% (inactive) in experiment [2] (setting [17]); -0.0362% in experiment [2] (setting [18]). Besides, the p53-positive nuclei, normalised in experiment [2] (setting [19]) is 1.51%; in experiment [2] (setting [20]), 1.32%; in experiment [2] (setting [21]), 0.97%; in experiment [2] (setting [22]), 1.31%.
On to `COC(=O)C(Cc1ccccc1)NC(=O)C(N)CC(=O)O` (stereo not drawn) (H-Asp-Phe-OMe; configuration not given here), for which the nuclei count, normalised in experiment [1] (setting [6]) was found to be 101%; in experiment [1] (setting [11]), 94.9%. The p53-positive nuclei, normalised is -0.0669% (inactive) in experiment [2] (setting [16]) and -0.12% in experiment [2] (setting [21]).
As to `COc1ccc(CC(NC(=O)C(C)NC(=O)CN2CCOCC2)C(=O)NC(Cc2ccccc2)C(=O)[C@@]2(C)CO2)cc1` (stereo partly specified), the nuclei count, normalised was determined as 107% in experiment [1] (measured here: cell number at 24 h, Library stock concentration: 46 uM); 109% in experiment [1] (measured here: cell number at 24 h, Library stock concentration: 278 uM); 57.1% in experiment [1] (measured here: cell number at 24 h, Library stock concentration: 1.67 mM); 52.6% in experiment [1] (setting [7]); 113% in experiment [1] (measured here: cell number at 48 h, Library stock concentration: 46 uM); 113% in experiment [1] (measured here: cell number at 48 h, Library stock concentration: 278 uM). The nuclei count, normalised in experiment [1] (measured here: cell number at 48 h, Library stock concentration: 1.67 mM) amounted to 43.8%; in experiment [1] (setting [12]), 39.6%. Moreover, the p53-positive nuclei, normalised in experiment [2] (Library stock concentration: 46 uM) was -0.326% (inactive); in experiment [2] (Library stock concentration: 278 uM), 0.734% (inactive); in experiment [2] (Library stock concentration: 1.67 mM), 103% (active); in experiment [2] (setting [17]) it was 102% (active); in experiment [2] (measured here: p53 positive nuclei at 24 h, Library stock concentration: 46 uM), -0.151%; in experiment [2] (measured here: p53 positive nuclei at 24 h, Library stock concentration: 278 uM), 0.483%. Also, the p53-positive nuclei, normalised was found to be 146% in experiment [2] (measured here: p53 positive nuclei at 24 h, Library stock concentration: 1.67 mM) and 144% in experiment [2] (setting [22]).
As for `COc1ccc(CC(NC(=O)C(C)NC(=O)CN2CCOCC2)C(=O)NC(Cc2ccccc2)C(=O)[C@]2(C)CO2)cc1` (stereo partly specified), the figures for the nuclei count, normalised in experiment [1] (setting [6]) and in experiment [1] (setting [11]) were 46% and 38.7%, respectively. For the same molecule, the p53-positive nuclei, normalised in experiment [2] (setting [16]) was 106% (active); in experiment [2] (setting [21]) it was 126%.
For `CC(C)c1nc(CN(C)C(=O)NC(CCN2CCOCC2)C(=O)NC(CCC(Cc2ccccc2)NC(=O)OCc2cncs2)Cc2ccccc2)cs1` (stereo unspecified), in that order: 98.1%, 96.3%, 4.22% (inactive) and 4.44%.
The corresponding values for `CC(C)CC(CC(=O)NO)C(=O)NC(Cc1ccc2ccccc2c1)C(=O)NC(C)C(=O)NCCN` (stereo unspecified) are 109%, 104%, 0.0444% (inactive) and -0.208%.
As for `CSCCC(NC=O)C(=O)NC(CC(C)C)C(=O)NC(Cc1ccccc1)C(=O)O` (stereo unspecified), the nuclei count, normalised in experiment [1] (setting [3]) came out at 96%; in experiment [1] (setting [4]), 92.8%; in experiment [1] (setting [5]), 99%; in experiment [1] (setting [7]) it was 101%; in experiment [1] (setting [8]) it was 97.1%; in experiment [1] (setting [9]), 91.9%. The nuclei count, normalised in experiment [1] (setting [10]) stood at 96.7%; in experiment [1] (setting [12]), 99.8%. Moreover, the p53-positive nuclei, normalised in experiment [2] (setting [13]) was -0.172% (inactive); in experiment [2] (setting [14]), -0.159% (inactive); in experiment [2] (setting [15]), -0.166% (inactive); in experiment [2] (setting [17]), -0.212% (inactive); in experiment [2] (setting [18]) it was -0.106%; in experiment [2] (setting [19]) it was -0.0972%. Besides, the p53-positive nuclei, normalised in experiment [2] (setting [20]) is -0.166%; in experiment [2] (setting [22]) it was -0.105%.
In the case of `CC(C)CC(NC(=O)C(CCc1ccccc1)NC(=O)CN1CCOCC1)C(=O)NC(Cc1ccccc1)C(=O)NC(CC(C)C)C(=O)[C@@]1(C)CO1` (stereo partly specified), the nuclei count, normalised came out at 36.4% in experiment [1] (setting [6]) and 30.5% in experiment [1] (setting [11]). For the same molecule, the p53-positive nuclei, normalised in experiment [2] (setting [16]) was 104% (active); in experiment [2] (setting [21]), 117%.
Turning to `COCC(NC(=O)c1cnc(C)s1)C(=O)NC(COC)C(=O)NC(Cc1ccccc1)C(=O)C1(C)CO1` (stereo unspecified), the nuclei count, normalised in experiment [1] (setting [6]) was 50.4%; in experiment [1] (setting [11]), 40.7%. For the same molecule, the results for the p53-positive nuclei, normalised in experiment [2] (setting [16]) and in experiment [2] (setting [21]) were 96.5% (active) and 116%, respectively.
As for `COC(=O)[C@H](Cc1ccccc1)NC(=O)[C@@H](N)CC(=O)O` (H-Asp-Phe-OMe), the nuclei count, normalised was found to be 91.1% in experiment [1] (measured here: cell number at 24 h, concentration not given here) and 92% in experiment [1] (measured here: cell number at 48 h, concentration not given here). Besides, the p53-positive nuclei, normalised was -0.024% (inactive) in experiment [2] (concentration not given here) and -0.251% in experiment [2] (measured here: p53 positive nuclei at 24 h, concentration not given here).
As for `CC(C)C(N)C(=O)NC(Cc1ccccc1)C(=O)O` (stereo unspecified), the nuclei count, normalised in experiment [1] (setting [3]) came out at 118%; in experiment [1] (setting [4]) it was 113%; in experiment [1] (setting [5]) it was 112%; in experiment [1] (setting [7]), 113%; in experiment [1] (setting [8]) it was 107%; in experiment [1] (setting [9]), 100%. The nuclei count, normalised in experiment [1] (setting [10]) turned out to be 103%; in experiment [1] (setting [12]) it was 102%. Also, the p53-positive nuclei, normalised was -0.188% (inactive) in experiment [2] (setting [13]); 0.0868% (inactive) in experiment [2] (setting [14]); -0.0686% (inactive) in experiment [2] (setting [15]); -0.0304% (inactive) in experiment [2] (setting [17]); -0.0726% in experiment [2] (setting [18]); -0.0759% in experiment [2] (setting [19]). Also, the p53-positive nuclei, normalised in experiment [2] (setting [20]) was 0.0367%; in experiment [2] (setting [22]), -0.118%.
